Test results as given in PubChem BioAssay (NCI).
Compounds without any hit were thinned out: in the full panel of roughly 83,000, 20% have a hit.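 Method: cells in 96-well plates; compound added at one concentration; 48 h incubation; percent growth measured; values under 10 scored active.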 Calls of active or inactive are those of the source.

test system: NCI-H23 lung; assay: NCI-60 one-dose screen, 48 h (100 = growth as untreated, 0 = no growth, -100 = all killed); conditions: 10 µM unless noted

Compound | growth
Cc1cc2c(c(C)c1Cl)C(=O)/C(=C/c1ccco1)O2 | 87.9% (inactive)
O=C(Nc1ccc(N2CCNCC2)cc1)c1[nH]ncc1Nc1cc(Oc2ccccc2)ncn1 | 20.6% (inactive)
CS(=O)(=O)Nc1ccc(C(=O)NC(C(=O)NO)c2ccc(-c3cccc(F)c3)cc2)cc1 (stereo not drawn) | 45.6% (inactive)
CC[C@]1(O)C[C@@H]2CN(CCc3c([nH]c4ccccc34)[C@@](C(=O)OC)(c3cc4c(cc3OC)N(C)[C@H]3[C@@](O)(C(=O)OC)[C@H](OC(C)=O)[C@]5(CC)C=CCN6CC[C@]43[C@@H]65)C2)C1 | 26.8% (inactive)
O=C(CN1C(=O)/C(=C\c2ccc(Cl)cc2)SC1=S)Nc1ncc(Cc2ccc(Cl)cc2)s1 | 100% (inactive)
CCCCC(O)(c1ccc(Cl)cc1)C(CN1CCOCC1)c1ccc(Cl)cc1 (stereo not drawn) | 31.2% (inactive)
O=C(Nc1ccc(C23CC4CC(CC(c5ccccc5)(C4)C2)C3)cc1)c1cccs1 | 71.4% (inactive)
O=C(COc1cc(O)c2c(=O)cc(-c3ccccc3)oc2c1)Nc1ccccc1 | 83.7% (inactive)
COc1cc(C(=O)Nc2ccc(-c3nc4ccccc4[nH]3)cc2)cc(OC)c1OC | 72.6% (inactive)
COC(=O)[C@@H]1CCCN1C(=O)[C@H]1CCCN1C(=O)[C@@H](Cc1c[nH]c2ccccc12)NC(=S)Nc1cc(C(F)(F)F)cc(C(F)(F)F)c1 | 63.8% (inactive)
O=C(CCc1nnc2sc(-c3ccc(Cl)cc3Cl)nn12)c1nc2ncccc2[nH]1 | -40.7% (active)
O=Cc1cc2ccccc2nc1Nc1nccs1 | 52.4% (inactive)
O=C(CCc1nnc2sc(Cc3ccccc3Cl)nn12)c1nc2ncccc2[nH]1 | 89.9% (inactive)
NS(=O)(=O)c1ccc(CCN=C=S)cc1 | 32.7% (inactive)
CCOc1cc(Cl)c(C(C)NC(=O)c2cccc(OC)c2)cc1OCC (stereo not drawn) | 4.89% (active)
CN1CCN(Cc2ccc(C(=O)Nc3cncc(C#Cc4cnc5cccnn45)c3)cc2C(F)(F)F)CC1 | 47.5% (inactive)
COc1ccc2c(c1)C=C1CSCC3=Cc4cc(OC)ccc4OC13O2 | 18.7% (inactive)
CN1CCN(Cc2ccc(NC(=O)c3cncc(C#Cc4nc(N)nc5[nH]ncc45)c3)cc2C(F)(F)F)CC1 | 102% (inactive)
COc1cc(C(=O)O/N=C(\N)Cc2cccc3ccccc23)cc(OC)c1OC | 80.7% (inactive)
Nc1nc(-c2cnccn2)nn1-c1nc2ccccc2s1 | 95.2% (inactive)
COC(=O)C1=C(C)NC(C)=C(C(=O)OC)C(N2C(=O)CCC2=O)C1 (stereo not drawn) | 96.8% (inactive)
COc1ccc(Br)c(/C=C2\SC(=Nc3ccc(O)cc3)NC2=O)c1 | 92.1% (inactive)
COc1ccc(Cn2c(Br)c3c(c2Br)-c2nc(NC(=O)c4ccc(OC)cc4)sc2CC3)cc1 | 81.3% (inactive)
Nc1ncnc(N)c1NC(=O)c1ccc(OCc2ccccc2)cc1 | 105% (inactive)
CCOc1ccc(-c2nonc2NC(=O)c2cccc(C)c2)cc1OCC | 78.9% (inactive)

test system: NCI-H322M lung; assay: as above; conditions: 10 µM unless noted

Compound | growth
c1ccc2c(c1)oc1cc3sccc3nc12 | 99.2% (inactive)
CC1=C(C(=O)OCC2CCN(C(=O)OC(C)(C)C)CC2)[C@H](c2cccc(C#N)c2)C2=C(CC(C)(C)CC2=O)N1 | 68.4% (inactive)
O=C(c1nc2ccccc2[nH]1)C1C(c2ccc([N+](=O)[O-])cc2)C2CC3CCCCC3N2[C@@]12C(=O)Nc1cc(Cl)ccc12 (stereo partly drawn) | 47.6% (inactive)
Nc1ccn(C2O[C@H](CO)[C@@H](O)[C@H]2O)c(=O)n1 (stereo partly drawn) | 114% (inactive)
Nc1ccc(-n2c(=O)oc3ccc(Cl)cc3c2=O)c(Cl)c1 | -2.46% (active)
CC1=C(C(=O)OCC2CCN(C(=O)OC(C)(C)C)CC2)[C@@H](c2cccc(C#N)c2)C2=C(CC(C)(C)CC2=O)N1 | 57.1% (inactive)
N#Cc1c(N)nc2c(c1N)C(c1ccc(F)cc1)c1ccc(N)cc1O2 (stereo not drawn) | 150% (inactive)
COc1ccc(Cn2c(Br)c3c(c2-c2cc(OC)c(OC)c(OC)c2)CCc2sc(NC(=O)c4ccc(OC)cc4)nc2-3)cc1 | 69.3% (inactive)
O=c1cc(NC2CCN(CCCc3ccccc3)CC2)c2cc(Cl)ccc2o1 | 0.794% (active)
Brc1ccc(Oc2ccc(Nc3ncnc4onc(-c5ccccc5)c34)cc2)cc1 | 110% (inactive)
NNC(=O)CNC(=O)Nc1n[nH]c(=S)s1 | 103% (inactive)
COc1ccc(Cn2c(Br)c3c(c2-c2cc(OC)c(OC)c(OC)c2)CCc2sc(NC(C)=O)nc2-3)cc1 | 63% (inactive)
COc1ccc(/C=C2\NC(=O)NC2=O)cc1O | 109% (inactive)
Cc1cc2c(c(C)c1Cl)C(=O)/C(=C/c1ccco1)O2 | 99.2% (inactive)
O=C(Nc1ccc(N2CCNCC2)cc1)c1[nH]ncc1Nc1cc(Oc2ccccc2)ncn1 | -5.19% (active)
CS(=O)(=O)Nc1ccc(C(=O)NC(C(=O)NO)c2ccc(-c3cccc(F)c3)cc2)cc1 (stereo not drawn) | 53.5% (inactive)
CC[C@]1(O)C[C@@H]2CN(CCc3c([nH]c4ccccc34)[C@@](C(=O)OC)(c3cc4c(cc3OC)N(C)[C@H]3[C@@](O)(C(=O)OC)[C@H](OC(C)=O)[C@]5(CC)C=CCN6CC[C@]43[C@@H]65)C2)C1 | 39.9% (inactive)
O=C(CN1C(=O)/C(=C\c2ccc(Cl)cc2)SC1=S)Nc1ncc(Cc2ccc(Cl)cc2)s1 | 107% (inactive)
CCCCC(O)(c1ccc(Cl)cc1)C(CN1CCOCC1)c1ccc(Cl)cc1 (stereo not drawn) | 70.8% (inactive)

Compound | growth
O=C(Nc1ccc(C23CC4CC(CC(c5ccccc5)(C4)C2)C3)cc1)c1cccs1 | 92.5% (inactive)
O=C(COc1cc(O)c2c(=O)cc(-c3ccccc3)oc2c1)Nc1ccccc1 | 85.6% (inactive)
COc1cc(C(=O)Nc2ccc(-c3nc4ccccc4[nH]3)cc2)cc(OC)c1OC | 94.5% (inactive)
COC(=O)[C@@H]1CCCN1C(=O)[C@H]1CCCN1C(=O)[C@@H](Cc1c[nH]c2ccccc12)NC(=S)Nc1cc(C(F)(F)F)cc(C(F)(F)F)c1 | 38.8% (inactive)
O=C(CCc1nnc2sc(-c3ccc(Cl)cc3Cl)nn12)c1nc2ncccc2[nH]1 | 11.7% (inactive)
O=Cc1cc2ccccc2nc1Nc1nccs1 | 91.8% (inactive)
O=C(CCc1nnc2sc(Cc3ccccc3Cl)nn12)c1nc2ncccc2[nH]1 | 93.5% (inactive)
NS(=O)(=O)c1ccc(CCN=C=S)cc1 | 85.2% (inactive)
CCOc1cc(Cl)c(C(C)NC(=O)c2cccc(OC)c2)cc1OCC (stereo not drawn) | 127% (inactive)
CN1CCN(Cc2ccc(C(=O)Nc3cncc(C#Cc4cnc5cccnn45)c3)cc2C(F)(F)F)CC1 | 54.4% (inactive)
COc1ccc2c(c1)C=C1CSCC3=Cc4cc(OC)ccc4OC13O2 | 49.2% (inactive)
CN1CCN(Cc2ccc(NC(=O)c3cncc(C#Cc4nc(N)nc5[nH]ncc45)c3)cc2C(F)(F)F)CC1 | 114% (inactive)
COc1cc(C(=O)O/N=C(\N)Cc2cccc3ccccc23)cc(OC)c1OC | 18.1% (inactive)
Nc1nc(-c2cnccn2)nn1-c1nc2ccccc2s1 | 103% (inactive)
COC(=O)C1=C(C)NC(C)=C(C(=O)OC)C(N2C(=O)CCC2=O)C1 (stereo not drawn) | 91.2% (inactive)
COc1ccc(Br)c(/C=C2\SC(=Nc3ccc(O)cc3)NC2=O)c1 | 99.8% (inactive)
COc1ccc(Cn2c(Br)c3c(c2Br)-c2nc(NC(=O)c4ccc(OC)cc4)sc2CC3)cc1 | 56.4% (inactive)
Nc1ncnc(N)c1NC(=O)c1ccc(OCc2ccccc2)cc1 | 100% (inactive)
CCOc1ccc(-c2nonc2NC(=O)c2cccc(C)c2)cc1OCC | 93.1% (inactive)
